Outcome and AC50 data for 17 molecules are collected here from PubChem BioAssay (EPA / NIEHS).

Holding throughout (settings): mRNA level, 48 h; actives raise or lower the signal
Read-out in experiment [1]: Tumor necrosis factor receptor superfamily member 6 (Homo sapiens) (UniProt P25445)
Nature of the experiment: LTEA_HepaRG_FAS: Life Technologies and Expression Analysis (LTEA) Assay for Fas cell surface death receptor (FAS) using HepaRG (AID 2283447). The procedure, abridged: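 Differentiated human HepaRG cells, pre-cultured 48 h, were exposed in duplicate for 48 h to 8-point half-log concentrations (top 100 uM, 0.5% DMSO) in serum-free induction medium; FAS mRNA measured by qRT-PCR, normalized to ACTB/GAPDH/POLR2A, bidirectional fit versus DMSO.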

Read-out in experiment [2]: Fatty acid synthase (Homo sapiens) (UniProt P49327)
The experiment in a line: LTEA_HepaRG_FASN: Life Technologies and Expression Analysis (LTEA) Assay for Fatty Acid Synthase (FASN) using HepaRG (AID 2283448). In outline:
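FASN expression changes, up or down relative to 0.5% DMSO, were measured by qRT-PCR in human HepaRG cells after 48 h treatment with chemicals at eight concentrations (half-log steps from 100 uM).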

Read-out in experiment [3]: Cyclin D2 (CCND2), CCND2 (gene 894)
The experiment in a line: LTEA_HepaRG_CCND2: Life Technologies and Expression Analysis (LTEA) Assay for Cyclin D2 (CCND2) using HepaRG (AID 2283449).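 Note: CCND2 transcript measured by TaqMan qRT-PCR and normalised to three housekeeping genes.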 In outline: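 Differentiated human HepaRG cells were exposed for 48 h in serum-free induction medium to eight half-log concentrations topping at 100 uM (0.5% DMSO vehicle). CCND2 mRNA was quantified by TaqMan qRT-PCR, normalised to ACTB, GAPDH and POLR2A, and fitted bidirectionally against DMSO.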

Read-out in experiment [4]: Cyclin Dependent Kinase Inhibitor 1A (CDKN1A), CDKN1A (gene 1026)
Nature of the experiment: LTEA_HepaRG_CDKN1A: Life Technologies and Expression Analysis (LTEA) Assay for Cyclin Dependent Kinase Inhibitor 1A (CDKN1A) using HepaRG (AID 2283450). The procedure, abridged:
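Read-out is CDKN1A mRNA by TaqMan qRT-PCR, normalized to three housekeeping genes and fitted in both directions against the DMSO baseline. Human HepaRG cells were treated 48 h with test chemicals up to 100 uM in half-log steps, 0.5% DMSO.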

Read-out in experiment [5]: Cyclin D1 (CCND1), CCND1 (gene 595)
Nature of the experiment: LTEA_HepaRG_CCND1: Life Technologies and Expression Analysis (LTEA) Assay for Cyclin D1 (CCND1) using HepaRG (AID 2283451).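 For AC50: TaqMan qRT-PCR transcript level normalised to ACTB GAPDH and POLR2A housekeeping genes.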 The procedure, abridged: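 HepaRG plated 48 h, medium switched to serum-free induction medium, chemicals added in duplicate (top 100 uM, half-log steps, 0.5% DMSO) for 48 h, cells lysed, RNA measured by TaqMan qRT-PCR.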

Read-out in experiment [6]: catalase (CAT), CAT (gene 847)
The experiment in a line: LTEA_HepaRG_CAT: Life Technologies and Expression Analysis (LTEA) Assay for catalase (CAT) using HepaRG (AID 2283452).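 For AC50: TaqMan qRT-PCR signal normalized to ACTB GAPDH and POLR2A housekeeping genes.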 In outline:
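Differentiated HepaRG cells in serum-free induction medium were dosed 48 h in duplicate, eight half-log concentrations from 100 uM in 0.5% DMSO. Transcript measured by TaqMan qRT-PCR, normalised to ACTB/GAPDH/POLR2A, fitted bidirectionally against DMSO.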

Read-out in experiment [7]: flavin-containing dimethylaniline monooxygenases 3 (FMO3), FMO3 (gene 2328)
Nature of the experiment: LTEA_HepaRG_FMO3: Life Technologies and Expression Analysis (LTEA) Assay for flavin-containing dimethylaniline monooxygenases 3 (FMO3) using HepaRG (AID 2283453). In outline: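 Differentiated HepaRG cells in serum-free induction medium, exposed 48 h in duplicate to 8 half-log concentrations up to 100 uM in 0.5% DMSO. FMO3 mRNA by qRT-PCR, normalized to ACTB, GAPDH, POLR2A; bidirectional fit vs DMSO.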

Read-out in experiment [8]: Cytochrome P450 (CYP1A1), CYP1A1 (gene 1543)
The experiment in a line: LTEA_HepaRG_CYP1A1: Life Technologies and Expression Analysis (LTEA) Assay for Cytochrome P450 (CYP1A1) using HepaRG (AID 2283454). In outline:
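HepaRG, 48 h post-plating switched to serum-free induction medium; 8-pt conc-response (top 100 uM, half-log, 0.5% DMSO), duplicates, 48 h. Lysis in RLT, TaqMan qRT-PCR for CYP1A1; gain or loss vs DMSO.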

Read-out in experiment [9]: CFLAR gene, CFLAR (gene 8837)
Nature of the experiment: LTEA_HepaRG_CFLAR: Life Technologies and Expression Analysis (LTEA) Assay for CFLAR gene using HepaRG (AID 2283455). The procedure, abridged:
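HepaRG cells were plated for 48 h, switched to serum-free induction medium, then exposed in duplicate for 48 h to 8 concentrations (top 100 uM, half-log steps, 0.5% DMSO). CFLAR mRNA was measured by qRT-PCR, normalized to ACTB, GAPDH and POLR2A.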

Structures are written as SMILES. The source made the active and inactive calls. Rule for the calls: active = hit-call score of the fitted dose curve at least 0.9, where 1 is the maximum; inactive = score below 0.9.

What is called AC50 is the concentration giving half of the maximal activity seen.

Chain of Fatty acid synthase (Homo sapiens) (P49327 whole entry, looked up): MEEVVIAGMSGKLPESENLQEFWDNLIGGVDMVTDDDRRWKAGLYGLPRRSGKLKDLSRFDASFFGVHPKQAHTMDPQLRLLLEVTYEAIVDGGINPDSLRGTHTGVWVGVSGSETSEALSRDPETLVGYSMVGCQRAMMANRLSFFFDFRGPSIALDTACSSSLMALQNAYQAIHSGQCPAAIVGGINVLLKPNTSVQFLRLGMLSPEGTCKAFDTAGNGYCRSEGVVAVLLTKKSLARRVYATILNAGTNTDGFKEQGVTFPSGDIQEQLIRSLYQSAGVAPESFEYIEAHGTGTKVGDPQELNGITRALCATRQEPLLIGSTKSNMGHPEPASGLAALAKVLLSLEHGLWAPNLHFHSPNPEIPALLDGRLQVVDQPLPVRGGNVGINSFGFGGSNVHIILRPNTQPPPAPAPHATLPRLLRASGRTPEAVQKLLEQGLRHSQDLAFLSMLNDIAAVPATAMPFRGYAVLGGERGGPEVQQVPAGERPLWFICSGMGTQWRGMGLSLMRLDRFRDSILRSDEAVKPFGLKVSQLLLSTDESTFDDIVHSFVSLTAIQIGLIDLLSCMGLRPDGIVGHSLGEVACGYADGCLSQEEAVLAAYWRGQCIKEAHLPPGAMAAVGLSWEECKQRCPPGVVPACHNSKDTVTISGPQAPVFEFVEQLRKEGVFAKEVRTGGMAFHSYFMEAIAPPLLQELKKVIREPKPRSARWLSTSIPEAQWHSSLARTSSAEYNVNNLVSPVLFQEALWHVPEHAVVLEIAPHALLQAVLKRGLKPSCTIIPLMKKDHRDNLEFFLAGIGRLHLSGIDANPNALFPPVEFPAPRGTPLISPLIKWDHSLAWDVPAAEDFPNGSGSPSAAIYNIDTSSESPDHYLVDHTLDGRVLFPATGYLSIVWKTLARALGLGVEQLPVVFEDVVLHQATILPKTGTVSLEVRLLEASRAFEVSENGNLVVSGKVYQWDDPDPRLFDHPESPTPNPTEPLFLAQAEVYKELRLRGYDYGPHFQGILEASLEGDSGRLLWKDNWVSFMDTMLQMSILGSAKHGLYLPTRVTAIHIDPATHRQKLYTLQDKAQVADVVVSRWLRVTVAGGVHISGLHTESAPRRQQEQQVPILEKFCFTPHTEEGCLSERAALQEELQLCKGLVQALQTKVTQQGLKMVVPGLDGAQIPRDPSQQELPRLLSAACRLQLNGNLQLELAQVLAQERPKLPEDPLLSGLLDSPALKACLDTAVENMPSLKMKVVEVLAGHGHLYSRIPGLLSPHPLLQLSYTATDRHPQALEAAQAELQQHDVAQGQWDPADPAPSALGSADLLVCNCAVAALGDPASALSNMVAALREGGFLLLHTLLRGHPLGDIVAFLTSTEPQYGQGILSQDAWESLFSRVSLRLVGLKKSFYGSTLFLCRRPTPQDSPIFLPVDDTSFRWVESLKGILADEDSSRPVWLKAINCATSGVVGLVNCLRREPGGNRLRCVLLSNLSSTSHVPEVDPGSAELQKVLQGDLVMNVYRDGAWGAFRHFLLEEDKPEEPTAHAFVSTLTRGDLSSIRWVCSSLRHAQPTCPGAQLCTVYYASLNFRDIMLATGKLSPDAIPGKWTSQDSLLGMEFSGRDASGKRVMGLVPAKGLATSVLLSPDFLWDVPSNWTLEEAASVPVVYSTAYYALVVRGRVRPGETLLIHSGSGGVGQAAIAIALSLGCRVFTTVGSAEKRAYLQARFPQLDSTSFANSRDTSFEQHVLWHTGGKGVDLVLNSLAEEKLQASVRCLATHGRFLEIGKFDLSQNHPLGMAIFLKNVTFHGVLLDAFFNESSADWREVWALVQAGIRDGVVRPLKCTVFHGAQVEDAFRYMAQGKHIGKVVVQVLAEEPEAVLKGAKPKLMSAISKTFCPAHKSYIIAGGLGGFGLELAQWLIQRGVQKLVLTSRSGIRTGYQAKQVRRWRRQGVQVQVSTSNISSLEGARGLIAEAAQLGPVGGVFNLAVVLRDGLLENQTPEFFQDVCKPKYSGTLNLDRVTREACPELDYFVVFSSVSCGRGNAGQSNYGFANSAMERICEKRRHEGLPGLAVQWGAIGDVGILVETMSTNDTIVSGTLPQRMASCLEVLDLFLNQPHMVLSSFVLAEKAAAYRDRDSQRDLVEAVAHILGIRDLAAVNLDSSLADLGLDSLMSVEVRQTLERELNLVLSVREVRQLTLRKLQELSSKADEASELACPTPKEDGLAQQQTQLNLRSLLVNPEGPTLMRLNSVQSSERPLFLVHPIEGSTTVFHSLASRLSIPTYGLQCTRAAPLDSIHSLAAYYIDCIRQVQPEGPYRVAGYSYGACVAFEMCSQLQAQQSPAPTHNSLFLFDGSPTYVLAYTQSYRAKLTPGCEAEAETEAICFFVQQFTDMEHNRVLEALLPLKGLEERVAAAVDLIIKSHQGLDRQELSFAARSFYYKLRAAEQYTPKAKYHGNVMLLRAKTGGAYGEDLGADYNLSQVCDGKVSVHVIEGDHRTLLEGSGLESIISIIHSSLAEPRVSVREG

For `CN(C)c1nc(=O)n(C2CCCCC2)c(=O)n1C`, the molecule was called inactive in experiment [1], in experiment [2], in [3], in experiment [4], in experiment [5] and in experiment [6]. For the same molecule, the molecule was classed as inactive in experiment [7] and in experiment [9]. The AC50 in experiment [8] was 50 µM (active).

Turning to `Cc1cccc([N+](=O)[O-])c1`, the molecule was classed as inactive in experiment [2], in experiment [3], in [4], in experiment [5], in [6] and in experiment [7]. In addition, the outcome in experiment [9] was inactive. For the same molecule, in experiment [8], the AC50 was 50 µM (active).

On to `Cc1ccccc1[N+](=O)[O-]`, for which the outcome in experiment [1], in experiment [2], in [4], in experiment [5], in experiment [6] and in experiment [7] was inactive. The outcome in [8] and in [9] was inactive.

Consider `CCOC(=O)C(O)(c1ccc(Cl)cc1)c1ccc(Cl)cc1`, for which the molecule was called inactive in experiment [1], in experiment [2], in experiment [3], in experiment [4], in experiment [5] and in experiment [6]. In addition, the molecule was classed as inactive in experiment [7] and in [9]. In experiment [8], the AC50 is 47.1 µM (active).

For the molecule `CC(C)C(=O)OCC(C)(C)C(OC(=O)C(C)C)C(C)C` (stereo not drawn), the molecule was classed as inactive in experiment [1], in experiment [2], in [4], in [5], in experiment [6] and in [7]. Moreover, the molecule was classed as inactive in experiment [8] and in experiment [9].

In the case of `CC(C)(c1ccccc1)c1ccc(O)cc1`, the outcome in experiment [1], in experiment [2], in experiment [4], in [5], in experiment [6] and in experiment [7] was inactive. Also, the outcome in [8] was inactive.

As for `ClC1=C(Cl)[C@]2(Cl)[C@@H]3[C@@H](Cl)[C@H]4O[C@H]4[C@@H]3C1(Cl)C2(Cl)Cl`, the outcome in experiment [1], in experiment [2], in [4], in experiment [5], in [6] and in experiment [7] was inactive. Besides, the outcome in experiment [9] was inactive. In addition, in experiment [8], the AC50 is 50 µM (active).

Take `c1ccc(-c2ccccc2)cc1`: the result in experiment [2], in experiment [3], in [4], in experiment [5], in [6] and in [7] was inactive. Besides, the molecule was called inactive in [8] and in experiment [9].

Take `Clc1ccc(Cl)cc1`: the call in [1], in experiment [2], in [3], in experiment [4], in [5] and in [6] was inactive. Besides, the call in experiment [7], in experiment [8] and in experiment [9] was inactive.

As for `O=NN(c1ccccc1)c1ccccc1`, the outcome in [1], in experiment [2], in experiment [3], in [4], in [5] and in experiment [6] was inactive. Also, the outcome in experiment [7] and in [9] was inactive. Also, the AC50 in experiment [8] was 25.9 µM (active).

Take `C=CC(=O)NCNC(=O)C=C`: the molecule was called inactive in [1], in experiment [2], in experiment [4], in experiment [5], in experiment [6] and in experiment [7]. Also, the outcome in experiment [9] was inactive. Moreover, in experiment [8], the AC50 was 25 µM (active).

Consider `CCC(C)c1cc([N+](=O)[O-])cc([N+](=O)[O-])c1O` (stereo not drawn), for which the concentration at half-maximal activity (AC50) is 2.25 µM (active) in [1]; 1.16 µM (active) in [2]; 7.37 µM (active) in experiment [4]; 11.1 µM (active) in experiment [5]; 1.38 µM (active) in experiment [6]; 2.51 µM (active) in [7]. The AC50 in experiment [8] was 85.7 µM (active); in experiment [9], 1.5 µM (active).

Turning to `Oc1ccc(C(c2ccc(O)cc2)(C(F)(F)F)C(F)(F)F)cc1`, the result in [1], in [4] and in experiment [5] was inactive. The AC50 in experiment [2] was 90.7 µM (active); in experiment [3], 0.147 µM (active); in experiment [6] it was 89.2 µM (active); in experiment [7] it was 78.3 µM (active); in [8], 50 µM (active); in experiment [9], 91.3 µM (active).

As for `CCCCCCCCCC[N+](C)(C)CCCCCCCCCC`, the result in experiment [1], in [3] and in experiment [6] was inactive. Also, the AC50 is 42.7 µM (active) in experiment [2]; 88.2 µM (active) in experiment [4]; 50 µM (active) in experiment [5]; 79.4 µM (active) in experiment [7]; 22.9 µM (active) in experiment [8]; 76.5 µM (active) in [9].

`CCCN(CCC)N=O`: the molecule was classed as inactive in [1], in experiment [2], in experiment [3], in experiment [4], in experiment [5] and in [6]. Further, the result in experiment [7] and in experiment [9] was inactive. Moreover, the AC50 in experiment [8] is 50 µM (active).

Turning to `ClC1=C(Cl)[C@]2(Cl)[C@@H]3[C@@H]4C[C@@H]([C@H]5O[C@@H]45)[C@@H]3[C@@]1(Cl)C2(Cl)Cl`, the call in experiment [1], in experiment [2], in experiment [3], in experiment [4], in experiment [5] and in experiment [6] was inactive. Further, the molecule was called inactive in experiment [7] and in [9]. The AC50 in [8] was 28.3 µM (active).

For `COc1ccc(O)c(C(C)(C)C)c1`, the outcome in experiment [1], in experiment [2], in experiment [3], in experiment [4], in experiment [6] and in [7] was inactive. The call in experiment [8] and in experiment [9] was inactive.
